# Compound activity deposited in PubChem BioAssay by The Scripps Research Institute Molecular Screening Center.
# pPAFAH inh: pPAFAH (human) enzyme inhibition | Q13093 | inhibition, % at 3.39 µM | actives 1.5% (n = 330,000) | recombinant pPAFAH, FP-rhodamine probe fluorescence polarization;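 active means inhibition above the mean inhibition across the screen plus 3 SD, cut at about 25% in these data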;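 further: inhibitors block binding of the rhodamine activity-based probe so polarization drops; 0% = enzyme with DMSO and 100% = wells lacking pPAFAH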
# Target sequence (Q13093 whole entry, looked up): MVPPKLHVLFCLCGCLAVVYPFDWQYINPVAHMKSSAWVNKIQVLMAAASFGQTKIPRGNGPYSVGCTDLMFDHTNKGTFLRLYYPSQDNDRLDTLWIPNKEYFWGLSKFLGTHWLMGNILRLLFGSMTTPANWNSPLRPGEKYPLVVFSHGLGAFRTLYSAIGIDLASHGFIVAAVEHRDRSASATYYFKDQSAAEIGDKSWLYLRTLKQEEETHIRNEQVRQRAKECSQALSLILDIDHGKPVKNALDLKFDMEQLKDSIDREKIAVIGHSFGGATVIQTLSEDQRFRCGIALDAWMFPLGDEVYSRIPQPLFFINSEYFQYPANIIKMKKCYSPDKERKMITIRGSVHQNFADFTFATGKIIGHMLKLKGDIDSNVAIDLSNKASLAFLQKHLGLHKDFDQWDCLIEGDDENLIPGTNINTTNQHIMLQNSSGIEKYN
# Fh CTSL1 inh: cathepsin L1 inhibition, PFM18AAP counter-screen. recombinant F. hepatica cathepsin L1, Z-Leu-Arg-MCA fluorescence. inhibition, % at 5.96 µM. actives 0.49% (n = 300,000);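 active means inhibition above the mean of all tested compounds plus 3 SD, set per screening campaign, cut at about 17% in these data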;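 further: 0% = plate median of test compound wells and 100% = 1 µM Z-Phe-Ala-diazomethylketone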
# PP5 inh: blocks human protein phosphatase 5 activity | AID 1987 | actives 0.18% (n = 320,000) | P53041 | purified PP5c, OMFP substrate fluorescence | inhibition, % at 6.7 µM;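 active means inhibition above the campaign's mean inhibition across all tested compounds plus 3 SD, cut at about 9.5% in these data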;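 further: 0% = DMSO only and 100% = 100 µM cantharidin control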
# PAFAH2 FP inh: PAFAH2 (human) inhibition | Q99487 | recombinant PAFAH2, FP-rhodamine activity probe, fluorescence polarization | inhibition, % at 3.39 µM | actives 0.99% (n = 340,000);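 active means inhibition above the mean over all tested compounds plus 3 SD, cut at about 30% in these data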;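 further: inhibitors block probe labeling of enzyme so polarization drops; 0% = enzyme with DMSO and 100% = wells lacking PAFAH2 protein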
# PAFAH1B2 FP inh: PAFAH1B2 (human) inhibition; actives 1.2% (n = 340,000); P68402; AID 492953; recombinant PAFAH1B2, FP-rhodamine activity probe, fluorescence polarization; inhibition, % at 3.39 µM;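 active means inhibition above the mean of all tested compounds plus 3 SD, cut at about 24% in these data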;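 further: 0% = enzyme with DMSO and 100% = wells lacking PAFAH1B2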
# Target sequence (P68402 whole entry, looked up): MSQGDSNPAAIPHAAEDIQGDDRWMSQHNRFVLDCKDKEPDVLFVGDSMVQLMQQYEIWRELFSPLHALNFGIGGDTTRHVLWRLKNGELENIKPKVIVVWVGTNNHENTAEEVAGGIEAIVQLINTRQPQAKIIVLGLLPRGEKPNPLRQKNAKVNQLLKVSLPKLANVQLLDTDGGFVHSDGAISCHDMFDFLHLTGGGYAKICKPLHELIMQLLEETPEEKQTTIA
# PAFAH1B3 FP inh: PAFAH1B3 (human) inhibition. Q15102. recombinant PAFAH1B3, FP-rhodamine probe, fluorescence polarization. inhibition, % at 3.39 µM. actives 0.28% (n = 340,000);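 active means inhibition above the screen-wide average of all tested compounds plus 3 SD, cut at about 25% in these data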;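 further: 0% = enzyme with DMSO only and 100% = wells lacking PAFAH1B3 protein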
# Active calls of the source: *; · = no result shown. A selection: hits, their analogues and other compounds. The true share with any hit is near 3%.
SMILES,pPAFAH inh,Fh CTSL1 inh,PP5 inh,PAFAH2 FP inh,PAFAH1B2 FP inh,PAFAH1B3 FP inh
O=C1CCN(CCc2ccccc2)CCN1CCSc1ccccc1,30.5*,-9.5,3.7,16.0,4.1,7.3
CCOc1cc(N2CCOCC2)c(OCC)cc1NC(=O)c1cnccn1,5.9,·,·,·,·,·
CC1(C)CC(=O)C2=C(C1)c1c(ccc3ccccc13)NC2c1ccc(Br)o1 (configuration not stated),8.9,57.2*,2.0,4.0,-0.9,8.1
O=C(NCCN1CCCC1)C1CCC(=O)N(CCCN2CCOCC2)C1 (configuration not stated),3.4,0.0,2.2,2.3,1.3,-4.4
CN(CC(O)COc1ccc2ccccc2c1)C1CCCCC1 (configuration not stated),0.4,1.6,0.0,-4.4,6.3,4.0
OC[C@@H](O)[C@@H](O)[C@H](O)[C@@H](O)CO,7.1,-1.2,0.8,7.3,4.1,1.3
Cc1cc(C(=O)OCC(=O)NC2CC2)ccc1[N+](=O)[O-],14.0,·,-0.2,23.2,8.7,6.7
COc1ccc(NC(=S)N2CCC(c3nc4ccc(Cl)cc4[nH]3)CC2)c(OC)c1,31.1*,0.1,3.7,-5.7,-3.2,6.8
COc1cccc2c1C(=O)c1c(O)c3c(c(O)c1C2=O)CC(O)(C(=O)CO)CC3OC1CC(N(C)C)C(O)C(C)O1 (configuration not stated),·,·,·,60.5*,61.0*,46.8*
COCCCNc1nc2c(-c3cccc(C)c3)nnn2c2ccccc12,2.6,17.9*,-0.2,-2.9,2.9,-3.0
CCc1cc(C(=O)NCC2CCCO2)sc1C (configuration not stated),3.1,-1.1,2.1,2.4,0.6,3.5
COc1ccc2nc(C)cc(SCC(=O)N/N=C/c3cccc4ccccc34)c2c1,-1.8,1.8,-0.6,-8.1,-0.7,-20.4
Cc1ccc(S(=O)(=O)N2Cc3ccccc3CC2C(=O)Nc2ccc3c(c2)OCO3)cc1 (configuration not stated),28.2*,-0.8,0.9,0.5,-1.4,-2.7
Cn1cnc2nc[nH]c2c1=O,·,·,·,1.1,-1.2,4.5
Cc1ccn2c(=O)nc(SCC(=O)N3CCCC3)nc2c1,4.6,17.1*,0.0,3.6,2.5,4.3
CC(=O)Oc1ccc(/C=C2\N=C(C3CCCCC3)OC2=O)cc1,-3.2,23.1*,0.1,4.2,-1.2,7.8
O=C(Nc1ccccc1)C(=O)Nc1ccc2c(c1)N(C(=O)C1CC1)CCC2,3.8,4.3,2.5,15.5,1.5,4.1
Cc1cc(Cl)ccc1C(=O)C1CCCN(C(=O)c2ccc3ncccc3c2)C1 (configuration not stated),25.4*,-6.0,2.9,-3.8,-0.7,12.4
Cn1c(NCCCO)nc2c(c1=O)C1(CCCCC1)Cc1ccccc1-2,-0.6,-1.5,5.1,-0.5,19.2,4.7
CCN1C(=O)[C@H]2[C@H]3CN=C(SCc4ccc(C)cc4)N3[C@@](Cc3ccccc3)(C(=O)OC)[C@H]2C1=O,6.7,·,·,-0.1,9.4,3.5
O=C(OCC(=O)N1CCCC1)c1ccc(NS(=O)(=O)c2cccs2)cc1O,4.6,1.5,-1.1,-3.4,1.4,6.2
Cc1cc(NC(=O)CN2C(=O)NC(c3ccccc3)(c3ccc(C)c(C)c3)C2=O)no1 (configuration not stated),-7.3,·,3.0,7.9,2.1,5.6
O=C(CN1CCN(S(=O)(=O)c2ccc(Cl)cc2)CC1)NC1CC1,-4.0,-3.9,2.0,0.0,28.8*,-3.1
Oc1c(Cl)cc(Cl)cc1CNc1nc2ccccc2[nH]1,18.3,1.6,2.3,19.8,6.3,9.3
COC(=O)c1sc(-c2ccc(C(C)(C)C)cc2)cc1NC(=O)c1ccccc1C(=O)O,5.4,2.4,4.4,-16.6,7.8,-5.1
SMILES,pPAFAH inh,Fh CTSL1 inh,PP5 inh,PAFAH2 FP inh,PAFAH1B2 FP inh,PAFAH1B3 FP inh
Cn1c(=O)c(C#N)c(-c2ccc(F)cc2)c2cc(C(=O)c3cc(Cl)cc(Cl)c3O)cnc21,26.2*,6.4,3.6,13.9,6.6,7.7
CCOC(=O)c1ccc(NC(=O)C2CCN(C(=O)c3ccc(OC)c(OC)c3)CC2)cc1,29.1*,-0.9,2.5,-0.6,3.5,-2.9
CC(NC(=O)COC(=O)C1=COCCO1)C12CC3CC(CC(C3)C1)C2 (configuration not stated),4.3,3.1,-0.8,51.9*,24.8*,-6.3
Cc1ccc(S(=O)(=O)N(C)C)cc1NC(=O)COC(=O)Cc1ccsc1,12.9,-6.4,-2.9,6.0,4.5,-1.5
CC(C)(C)c1ccc(C(=O)NCCC(=O)N2CCN(c3ncccn3)CC2)cc1,0.2,2.5,-0.2,0.6,29.6*,-1.4
CCC1CCc2c(sc(NC(=O)c3ccoc3C)c2C(N)=O)C1 (configuration not stated),25.3*,1.1,3.3,1.8,1.0,-3.7
CNC(=O)[C@H](C)[C@@H]1C[C@@]1(C)[C@@H](NC(=O)OCc1ccccc1)c1ccccc1,-8.4,18.4*,2.9,-4.5,3.3,4.4
CC(NC(=O)CN1C(=O)NC(Cc2ccccc2)(Cc2ccccc2)C1=O)C12CC3CC(CC(C3)C1)C2 (configuration not stated),7.5,2.7,5.6,10.1,72.5*,-2.7
CCCCC(=O)OCC(=O)Nc1ccc(OC(F)F)cc1,7.7,-16.5,-0.5,24.6,-0.6,3.9
O=C(O)c1cccc(N2C(=O)/C(=C/c3ccc(SCc4ccc(Cl)cc4)o3)SC2=S)c1,·,·,·,23.4,33.9*,14.7
Cc1ccc(-n2nc(C)c3c2C(Br)C(C)(C)CC3=O)nc1 (configuration not stated),·,·,·,10.8,2.8,4.7
O=c1[nH]c2ccc(S(=O)(=O)Nc3ccc(Cl)cc3)cc2o1,·,·,·,6.1,54.3*,9.4
CCCn1c(C(O)c2cccc(OC)c2)nc2ccccc21 (configuration not stated),·,·,·,0.9,-0.4,7.7
CC1CCCC(C)N1C(=O)COC(=O)CSc1ccc([N+](=O)[O-])cc1 (configuration not stated),·,·,·,4.1,11.4,7.9
N/C(Cc1ccc(Cl)cc1)=N\OC(=O)c1cccc2ccccc12,7.0,1.9,4.4,19.4,-0.9,-0.3
O=C(NCC1CCCN(Cc2ccc3nonc3c2)C1)c1cccc(C(F)(F)F)c1 (configuration not stated),3.6,1.6,0.5,-4.3,8.6,4.4
COc1ccc(C(=O)COC(=O)c2ccc(OC)c(OC)c2)cc1OC,4.8,1.1,1.9,2.7,-2.8,2.4
Cc1cc(C2C(C#N)=C(N)OC3=C2C(=O)CCC3)c(C)s1 (configuration not stated),1.6,1.9,-1.1,-30.1,5.1,11.1
O=C(Nc1ccccc1Cl)Oc1ccc(-c2ccccc2)cc1,5.8,-3.8,0.1,-0.9,60.4*,6.7
CN(CC(=O)Nc1ccc(Cl)c(Cl)c1)C(=O)c1cccc2cccnc12,8.0,·,1.6,-8.2,2.7,4.1
O=C(NCCCN1CCCC1=O)c1cccc(S(=O)(=O)Nc2ccc(F)cc2)c1,34.1*,·,-0.4,1.1,-0.5,3.2
COC(=O)CSC1=C(C#N)C(c2ccc(F)cc2)CC(=O)N1 (configuration not stated),3.5,0.7,-0.2,9.1,2.1,5.7
